# Experimental data from ChEMBL document CHEMBL2218924, “A broad activity screen in support of a chemogenomic map for kinase signalling research and drug discovery” (Biochem J, 2013).
# Columns and labels:
# [1] = molecular target: T1, Serine/threonine-protein kinase 17A (Homo sapiens) (UniProt Q9UEE5); conditions: at 10 µM
# T1 sequence (whole entry): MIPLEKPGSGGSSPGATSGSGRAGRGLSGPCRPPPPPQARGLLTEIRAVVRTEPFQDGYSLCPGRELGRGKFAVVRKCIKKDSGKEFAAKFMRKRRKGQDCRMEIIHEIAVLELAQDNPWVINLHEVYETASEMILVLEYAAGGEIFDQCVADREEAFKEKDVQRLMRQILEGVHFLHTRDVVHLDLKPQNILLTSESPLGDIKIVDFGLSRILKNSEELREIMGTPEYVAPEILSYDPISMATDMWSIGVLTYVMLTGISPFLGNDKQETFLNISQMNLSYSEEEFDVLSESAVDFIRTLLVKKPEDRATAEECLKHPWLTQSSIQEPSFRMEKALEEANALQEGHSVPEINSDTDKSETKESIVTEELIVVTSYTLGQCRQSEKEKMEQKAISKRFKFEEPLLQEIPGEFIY
# [2] = molecular target: T2, Ephrin type-A receptor 1 (Homo sapiens) (UniProt P21709); conditions: at 10 µM
# T2 sequence (whole entry): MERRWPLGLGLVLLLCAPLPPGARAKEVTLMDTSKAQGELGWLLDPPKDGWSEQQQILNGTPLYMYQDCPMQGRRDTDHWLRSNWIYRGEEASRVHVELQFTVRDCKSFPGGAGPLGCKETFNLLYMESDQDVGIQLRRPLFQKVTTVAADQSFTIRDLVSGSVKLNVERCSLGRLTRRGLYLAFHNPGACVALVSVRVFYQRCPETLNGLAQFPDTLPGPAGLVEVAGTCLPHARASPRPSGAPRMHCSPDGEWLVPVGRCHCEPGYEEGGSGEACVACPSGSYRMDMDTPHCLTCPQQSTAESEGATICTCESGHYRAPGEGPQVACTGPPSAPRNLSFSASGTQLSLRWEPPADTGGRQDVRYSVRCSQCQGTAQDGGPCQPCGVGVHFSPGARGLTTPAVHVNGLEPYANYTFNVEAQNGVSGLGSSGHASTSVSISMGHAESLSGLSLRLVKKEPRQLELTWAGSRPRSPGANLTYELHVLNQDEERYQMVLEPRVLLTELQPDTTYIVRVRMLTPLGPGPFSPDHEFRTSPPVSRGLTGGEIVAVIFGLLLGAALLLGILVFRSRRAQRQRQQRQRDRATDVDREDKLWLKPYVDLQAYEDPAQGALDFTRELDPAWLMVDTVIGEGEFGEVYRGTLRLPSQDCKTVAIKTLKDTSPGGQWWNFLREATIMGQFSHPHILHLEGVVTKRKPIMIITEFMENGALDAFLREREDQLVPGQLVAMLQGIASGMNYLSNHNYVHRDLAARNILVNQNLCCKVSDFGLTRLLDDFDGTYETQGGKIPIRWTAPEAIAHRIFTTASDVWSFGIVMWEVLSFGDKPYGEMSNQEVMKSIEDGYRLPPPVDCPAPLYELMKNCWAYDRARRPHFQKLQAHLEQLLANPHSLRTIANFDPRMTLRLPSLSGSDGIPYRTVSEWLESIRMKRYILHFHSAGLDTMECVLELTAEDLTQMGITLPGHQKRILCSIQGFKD
# [3] = molecular target: T3, Ephrin type-A receptor 3 (Homo sapiens) (UniProt P29320); conditions: at 1 µM
# T3 sequence (whole entry): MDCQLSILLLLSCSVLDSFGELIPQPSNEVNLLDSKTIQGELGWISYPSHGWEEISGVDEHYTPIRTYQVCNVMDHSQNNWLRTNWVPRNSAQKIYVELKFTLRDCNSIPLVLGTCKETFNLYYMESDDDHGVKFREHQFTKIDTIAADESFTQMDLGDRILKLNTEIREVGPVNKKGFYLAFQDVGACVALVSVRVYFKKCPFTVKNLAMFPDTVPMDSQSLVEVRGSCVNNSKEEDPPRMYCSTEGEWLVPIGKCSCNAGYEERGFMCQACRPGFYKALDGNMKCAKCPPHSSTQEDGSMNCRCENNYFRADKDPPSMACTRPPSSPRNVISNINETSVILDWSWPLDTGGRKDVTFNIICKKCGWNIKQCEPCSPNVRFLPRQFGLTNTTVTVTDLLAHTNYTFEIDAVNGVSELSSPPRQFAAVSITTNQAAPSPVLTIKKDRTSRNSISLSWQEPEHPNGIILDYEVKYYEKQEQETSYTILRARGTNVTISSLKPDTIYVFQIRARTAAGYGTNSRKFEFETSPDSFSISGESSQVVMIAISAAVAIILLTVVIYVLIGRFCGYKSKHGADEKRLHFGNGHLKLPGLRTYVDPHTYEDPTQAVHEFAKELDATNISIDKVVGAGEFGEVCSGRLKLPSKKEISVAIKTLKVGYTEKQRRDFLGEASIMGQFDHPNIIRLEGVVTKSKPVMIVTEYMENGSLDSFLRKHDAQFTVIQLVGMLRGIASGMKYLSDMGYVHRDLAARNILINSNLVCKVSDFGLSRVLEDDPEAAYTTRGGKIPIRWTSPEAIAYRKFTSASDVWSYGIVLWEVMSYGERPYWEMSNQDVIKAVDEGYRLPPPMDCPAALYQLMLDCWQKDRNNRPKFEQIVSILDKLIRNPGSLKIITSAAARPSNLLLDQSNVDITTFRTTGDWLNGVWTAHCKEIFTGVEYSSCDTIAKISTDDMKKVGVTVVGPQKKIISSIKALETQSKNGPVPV
# [4] = molecular target: T4, Dual specificity tyrosine-phosphorylation-regulated kinase 2 (Homo sapiens) (UniProt Q92630); conditions: at 1 µM
# T4 sequence (whole entry): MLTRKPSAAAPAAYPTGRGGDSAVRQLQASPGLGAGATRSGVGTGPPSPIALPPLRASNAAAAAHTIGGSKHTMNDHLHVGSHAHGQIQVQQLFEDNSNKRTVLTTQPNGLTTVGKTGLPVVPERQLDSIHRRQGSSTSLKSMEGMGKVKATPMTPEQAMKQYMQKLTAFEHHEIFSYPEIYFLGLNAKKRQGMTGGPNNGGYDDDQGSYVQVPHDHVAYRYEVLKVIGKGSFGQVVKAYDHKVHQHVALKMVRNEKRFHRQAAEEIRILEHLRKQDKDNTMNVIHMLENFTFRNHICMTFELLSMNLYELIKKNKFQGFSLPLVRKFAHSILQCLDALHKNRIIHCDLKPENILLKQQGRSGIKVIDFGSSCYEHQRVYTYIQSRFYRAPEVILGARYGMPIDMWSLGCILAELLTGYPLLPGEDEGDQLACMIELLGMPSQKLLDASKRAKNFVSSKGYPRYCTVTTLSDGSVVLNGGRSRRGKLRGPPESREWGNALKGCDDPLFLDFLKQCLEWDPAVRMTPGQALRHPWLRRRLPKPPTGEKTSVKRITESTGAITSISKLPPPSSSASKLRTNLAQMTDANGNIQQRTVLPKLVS
# [5] = molecular target: T4, Dual specificity tyrosine-phosphorylation-regulated kinase 2 (Homo sapiens); conditions: at 10 µM
# [6] = molecular target: Epidermal growth factor receptor (Homo sapiens) (UniProt P00533); conditions: at 1 µM
# [7] = molecular target: Ephrin type-A receptor 2 (Homo sapiens) (UniProt P29317); conditions: at 10 µM
# [8] = molecular target: T2, Ephrin type-A receptor 1 (Homo sapiens); conditions: at 1 µM
# [9] = molecular target: Ephrin type-A receptor 2 (Homo sapiens) (UniProt P29317); conditions: at 1 µM
# [10] = molecular target: Epidermal growth factor receptor (Homo sapiens) (UniProt P00533); conditions: at 10 µM
# Chain of Epidermal growth factor receptor (Homo sapiens) (P00533 whole entry): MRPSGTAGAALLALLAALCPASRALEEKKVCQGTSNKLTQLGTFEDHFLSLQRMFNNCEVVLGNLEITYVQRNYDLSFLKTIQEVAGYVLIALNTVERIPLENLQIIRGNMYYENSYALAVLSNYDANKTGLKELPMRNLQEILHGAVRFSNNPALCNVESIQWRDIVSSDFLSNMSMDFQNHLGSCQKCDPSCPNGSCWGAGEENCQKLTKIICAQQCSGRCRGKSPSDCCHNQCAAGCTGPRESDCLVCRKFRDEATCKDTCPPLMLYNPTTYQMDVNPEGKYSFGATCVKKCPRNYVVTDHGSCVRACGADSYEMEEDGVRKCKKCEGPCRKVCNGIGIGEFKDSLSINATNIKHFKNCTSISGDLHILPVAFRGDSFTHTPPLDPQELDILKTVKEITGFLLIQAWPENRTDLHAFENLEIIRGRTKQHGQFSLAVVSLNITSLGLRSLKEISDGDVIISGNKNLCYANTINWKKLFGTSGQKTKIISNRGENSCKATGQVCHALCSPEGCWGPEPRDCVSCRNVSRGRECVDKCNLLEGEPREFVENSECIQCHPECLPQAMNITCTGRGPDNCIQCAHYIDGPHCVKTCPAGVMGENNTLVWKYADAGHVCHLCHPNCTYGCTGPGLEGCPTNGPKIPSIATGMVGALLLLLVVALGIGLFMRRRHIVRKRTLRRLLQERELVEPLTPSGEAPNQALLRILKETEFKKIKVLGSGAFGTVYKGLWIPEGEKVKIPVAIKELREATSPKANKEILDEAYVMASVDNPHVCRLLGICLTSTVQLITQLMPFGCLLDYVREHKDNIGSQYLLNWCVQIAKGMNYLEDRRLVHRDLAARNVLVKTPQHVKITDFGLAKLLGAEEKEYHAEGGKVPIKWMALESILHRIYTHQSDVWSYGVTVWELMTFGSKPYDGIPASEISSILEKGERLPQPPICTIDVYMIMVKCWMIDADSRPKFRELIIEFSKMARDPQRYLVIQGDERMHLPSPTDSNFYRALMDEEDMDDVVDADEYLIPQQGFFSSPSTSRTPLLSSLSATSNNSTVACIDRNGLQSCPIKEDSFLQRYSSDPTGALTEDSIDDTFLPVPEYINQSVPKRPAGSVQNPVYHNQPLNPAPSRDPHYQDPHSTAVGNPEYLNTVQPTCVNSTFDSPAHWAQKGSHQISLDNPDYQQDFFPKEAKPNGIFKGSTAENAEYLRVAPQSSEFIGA
# Chain of Ephrin type-A receptor 2 (Homo sapiens) (P29317 whole entry): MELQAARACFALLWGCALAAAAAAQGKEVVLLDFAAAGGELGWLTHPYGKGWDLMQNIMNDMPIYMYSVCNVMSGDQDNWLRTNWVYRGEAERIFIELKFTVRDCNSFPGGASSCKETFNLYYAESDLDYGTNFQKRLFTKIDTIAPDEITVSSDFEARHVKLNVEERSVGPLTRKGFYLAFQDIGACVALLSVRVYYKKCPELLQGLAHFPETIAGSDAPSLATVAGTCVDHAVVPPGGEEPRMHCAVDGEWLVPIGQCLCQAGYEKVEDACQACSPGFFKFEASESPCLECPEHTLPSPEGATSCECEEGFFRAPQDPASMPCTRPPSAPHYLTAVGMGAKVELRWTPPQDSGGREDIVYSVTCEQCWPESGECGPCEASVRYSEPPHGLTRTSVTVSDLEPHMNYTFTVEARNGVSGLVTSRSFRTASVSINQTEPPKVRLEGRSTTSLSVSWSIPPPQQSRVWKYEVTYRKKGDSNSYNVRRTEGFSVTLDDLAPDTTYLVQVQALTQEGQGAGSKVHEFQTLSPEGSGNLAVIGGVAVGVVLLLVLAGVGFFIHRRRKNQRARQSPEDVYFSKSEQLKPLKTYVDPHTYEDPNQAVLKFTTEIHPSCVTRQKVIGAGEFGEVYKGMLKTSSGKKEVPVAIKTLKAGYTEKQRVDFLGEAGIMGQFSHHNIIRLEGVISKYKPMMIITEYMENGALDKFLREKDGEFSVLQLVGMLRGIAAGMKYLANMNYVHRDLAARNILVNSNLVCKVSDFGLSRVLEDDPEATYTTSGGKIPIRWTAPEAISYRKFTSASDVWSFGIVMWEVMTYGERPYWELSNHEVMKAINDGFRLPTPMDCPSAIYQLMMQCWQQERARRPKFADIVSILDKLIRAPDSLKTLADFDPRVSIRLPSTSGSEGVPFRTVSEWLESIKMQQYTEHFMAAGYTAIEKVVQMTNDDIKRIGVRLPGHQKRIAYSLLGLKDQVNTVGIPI
structure (smiles),measurement,setting,value
Cc1cc(C)c(/C=C2\C(=O)Nc3ccccc32)[nH]1,residual activity,[1],3%
same,residual activity,[2],103%
same,residual activity,[3],101%
COc1cc2c(cc1OC)-c1n[nH]c(Nc3cccc(F)c3)c1C2,residual activity,[1],53%
same,residual activity,[2],34%
same,residual activity,[3],83%
N#C/C(=C\c1ccc(O)c(O)c1)C(=O)NCc1ccccc1,residual activity,[4],87%
same,residual activity,[5],73%
same,residual activity,[6],125%
same,residual activity,[7],101%
O=C(CCCc1ccc(-c2ccccc2F)cc1)Nc1ccc(O)cc1,residual activity,[4],105%
same,residual activity,[5],91%
same,residual activity,[8],93%
same,residual activity,[2],86%
same,residual activity,[9],97%
same,residual activity,[3],99%
CN(C)S(=O)(=O)c1ccc2c(c1)/C(=C/c1cc3c([nH]1)CCCC3)C(=O)N2,residual activity,[5],91%
same,residual activity,[8],96%
same,residual activity,[2],96%
same,residual activity,[9],89%
same,residual activity,[3],91%
CC(C)(C)c1nc2c3ccc(F)cc3c3c(=O)[nH]ccc3c2[nH]1,residual activity,[1],0%
same,residual activity,[8],74%
same,residual activity,[9],103%
same,residual activity,[7],103%
same,residual activity,[3],99%
O=c1c(-c2ccc(F)cc2)c(-c2ccncc2)[nH]n1-c1ccc(Cl)cc1,residual activity,[1],71%
same,residual activity,[6],54%
same,residual activity,[10],6%
same,residual activity,[2],56%
CC(C)[C@H](CO)Nc1nc(Nc2cc(N)cc(Cl)c2)c2ncn(C(C)C)c2n1,residual activity,[4],94%
same,residual activity,[5],74%
same,residual activity,[8],95%
same,residual activity,[2],11%
same,residual activity,[9],88%
same,residual activity,[7],29%
same,residual activity,[3],93%
O=C1NC(=O)C(c2c[nH]c3ccccc23)=C1c1c[nH]c2ccccc12,residual activity,[1],25%
same,residual activity,[8],77%
same,residual activity,[2],22%
same,residual activity,[7],50%
Nc1nc(Nc2ccc(S(N)(=O)=O)cc2)nn1C(=O)c1c(F)cccc1F,residual activity,[1],47%
same,residual activity,[8],58%
same,residual activity,[2],6%
same,residual activity,[7],39%
CCN1/C(=C/C(C)=O)Sc2ccc(OC)cc21,residual activity,[4],5%
same,residual activity,[5],-5%
O=S(=O)(NCCNC/C=C/c1ccc(Br)cc1)c1cccc2cnccc12,residual activity,[2],63%
Cn1sc(=O)n(Cc2ccccc2)c1=O,residual activity,[4],96%
same,residual activity,[5],82%
same,residual activity,[8],96%
same,residual activity,[2],93%
same,residual activity,[9],93%
same,residual activity,[7],92%
same,residual activity,[3],87%
COc1cc2nccc(Oc3ccc(NC(=O)Nc4cc(C)on4)c(Cl)c3)c2cc1OC,residual activity,[8],10%
same,residual activity,[2],6%
same,residual activity,[9],-3%
same,residual activity,[7],-3%
same,residual activity,[3],1%
CC(C)c1nn(-c2c(Cl)cccc2Cl)c2nc(Cc3ccc(OCCO)cc3)[nH]c(=O)c12,residual activity,[4],96%
same,residual activity,[5],106%
same,residual activity,[8],105%
same,residual activity,[2],73%
same,residual activity,[9],96%
same,residual activity,[7],103%
same,residual activity,[3],94%
NCCNc1ncc(C(N)=O)c(Nc2cccc(C(F)(F)F)c2)n1,residual activity,[1],60%
same,residual activity,[8],81%
same,residual activity,[2],45%
same,residual activity,[9],103%
same,residual activity,[7],76%
CCCC(=O)Oc1ccc2[nH]c(C(=O)c3cc4ccccc4[nH]3)cc2c1,residual activity,[5],102%
same,residual activity,[8],88%
same,residual activity,[2],94%
same,residual activity,[3],107%
